Our source for the inhibition values is ChEMBL document CHEMBL1961873, “Compounds: GSK PKIS; Assays: Nanosyn kinase panel” (2012).

The structures appear in SMILES notation.

Experiment [1] concerns the target T1, Tyrosine-protein kinase ITK/TSK (Homo sapiens) (UniProt Q08881).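 Also: values are mean percent inhibition of ITK from the GSK PKIS screen.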
T1 sequence (whole entry): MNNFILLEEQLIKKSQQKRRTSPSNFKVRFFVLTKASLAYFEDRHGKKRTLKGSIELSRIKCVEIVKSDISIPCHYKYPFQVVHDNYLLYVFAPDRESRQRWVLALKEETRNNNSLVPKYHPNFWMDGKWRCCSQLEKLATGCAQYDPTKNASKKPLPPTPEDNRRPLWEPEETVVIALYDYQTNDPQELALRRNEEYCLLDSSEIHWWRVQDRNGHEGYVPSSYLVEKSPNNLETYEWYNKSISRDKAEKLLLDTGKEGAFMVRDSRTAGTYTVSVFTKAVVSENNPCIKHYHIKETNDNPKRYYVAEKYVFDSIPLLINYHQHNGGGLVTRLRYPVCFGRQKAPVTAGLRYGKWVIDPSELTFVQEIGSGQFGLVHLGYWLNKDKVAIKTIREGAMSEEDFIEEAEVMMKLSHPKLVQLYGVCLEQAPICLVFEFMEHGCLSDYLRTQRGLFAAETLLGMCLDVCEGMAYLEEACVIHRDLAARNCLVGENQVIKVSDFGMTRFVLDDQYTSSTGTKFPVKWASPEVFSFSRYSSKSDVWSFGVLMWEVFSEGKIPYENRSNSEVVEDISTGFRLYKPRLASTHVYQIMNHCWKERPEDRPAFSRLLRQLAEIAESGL
As to conditions: at 1 µM.

The target of experiment [2] is Tyrosine-protein kinase JAK1 (Homo sapiens) (UniProt P23458). The note with it: at 0.1 µM.
Chain of Tyrosine-protein kinase JAK1 (Homo sapiens) (P23458 whole entry): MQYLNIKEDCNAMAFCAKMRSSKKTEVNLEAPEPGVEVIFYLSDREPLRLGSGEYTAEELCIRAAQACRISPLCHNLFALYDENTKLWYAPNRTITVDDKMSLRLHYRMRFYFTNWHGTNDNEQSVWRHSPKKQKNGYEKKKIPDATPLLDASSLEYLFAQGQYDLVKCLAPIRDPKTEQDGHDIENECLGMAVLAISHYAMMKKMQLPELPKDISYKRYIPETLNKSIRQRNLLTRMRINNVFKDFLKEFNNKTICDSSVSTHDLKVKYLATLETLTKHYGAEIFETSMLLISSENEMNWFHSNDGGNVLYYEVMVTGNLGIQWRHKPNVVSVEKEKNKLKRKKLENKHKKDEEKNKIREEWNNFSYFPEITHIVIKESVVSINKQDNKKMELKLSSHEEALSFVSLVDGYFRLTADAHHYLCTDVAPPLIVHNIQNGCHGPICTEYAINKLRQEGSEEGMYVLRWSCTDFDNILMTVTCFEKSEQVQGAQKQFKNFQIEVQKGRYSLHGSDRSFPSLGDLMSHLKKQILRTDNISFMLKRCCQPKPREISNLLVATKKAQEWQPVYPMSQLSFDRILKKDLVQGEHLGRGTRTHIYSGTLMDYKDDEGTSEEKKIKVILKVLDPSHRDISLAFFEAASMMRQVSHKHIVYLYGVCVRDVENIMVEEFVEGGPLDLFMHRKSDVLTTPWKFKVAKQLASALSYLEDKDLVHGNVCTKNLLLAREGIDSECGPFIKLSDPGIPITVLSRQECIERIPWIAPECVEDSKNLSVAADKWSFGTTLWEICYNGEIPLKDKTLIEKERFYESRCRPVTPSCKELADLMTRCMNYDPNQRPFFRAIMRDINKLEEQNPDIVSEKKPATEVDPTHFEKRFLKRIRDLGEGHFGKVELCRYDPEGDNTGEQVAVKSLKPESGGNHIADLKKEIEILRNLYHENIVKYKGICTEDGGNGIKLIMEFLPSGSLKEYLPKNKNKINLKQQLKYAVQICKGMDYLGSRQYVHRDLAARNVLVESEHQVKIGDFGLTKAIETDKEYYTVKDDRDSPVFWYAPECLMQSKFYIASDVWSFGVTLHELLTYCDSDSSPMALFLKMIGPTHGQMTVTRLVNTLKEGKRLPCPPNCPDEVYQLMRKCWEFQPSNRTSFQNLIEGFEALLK
The target is the same in experiment [3]. As to conditions: at 1 µM.
For experiment [4], the target named is Tyrosine-protein kinase JAK2 (Homo sapiens) (UniProt O60674). The note with it: at 0.1 µM.
Experiment [5] shares this target. The note with it: at 1 µM.
The target in experiment [6] is T2, Tyrosine-protein kinase JAK3 (Homo sapiens) (UniProt P52333).
T2 sequence (whole entry): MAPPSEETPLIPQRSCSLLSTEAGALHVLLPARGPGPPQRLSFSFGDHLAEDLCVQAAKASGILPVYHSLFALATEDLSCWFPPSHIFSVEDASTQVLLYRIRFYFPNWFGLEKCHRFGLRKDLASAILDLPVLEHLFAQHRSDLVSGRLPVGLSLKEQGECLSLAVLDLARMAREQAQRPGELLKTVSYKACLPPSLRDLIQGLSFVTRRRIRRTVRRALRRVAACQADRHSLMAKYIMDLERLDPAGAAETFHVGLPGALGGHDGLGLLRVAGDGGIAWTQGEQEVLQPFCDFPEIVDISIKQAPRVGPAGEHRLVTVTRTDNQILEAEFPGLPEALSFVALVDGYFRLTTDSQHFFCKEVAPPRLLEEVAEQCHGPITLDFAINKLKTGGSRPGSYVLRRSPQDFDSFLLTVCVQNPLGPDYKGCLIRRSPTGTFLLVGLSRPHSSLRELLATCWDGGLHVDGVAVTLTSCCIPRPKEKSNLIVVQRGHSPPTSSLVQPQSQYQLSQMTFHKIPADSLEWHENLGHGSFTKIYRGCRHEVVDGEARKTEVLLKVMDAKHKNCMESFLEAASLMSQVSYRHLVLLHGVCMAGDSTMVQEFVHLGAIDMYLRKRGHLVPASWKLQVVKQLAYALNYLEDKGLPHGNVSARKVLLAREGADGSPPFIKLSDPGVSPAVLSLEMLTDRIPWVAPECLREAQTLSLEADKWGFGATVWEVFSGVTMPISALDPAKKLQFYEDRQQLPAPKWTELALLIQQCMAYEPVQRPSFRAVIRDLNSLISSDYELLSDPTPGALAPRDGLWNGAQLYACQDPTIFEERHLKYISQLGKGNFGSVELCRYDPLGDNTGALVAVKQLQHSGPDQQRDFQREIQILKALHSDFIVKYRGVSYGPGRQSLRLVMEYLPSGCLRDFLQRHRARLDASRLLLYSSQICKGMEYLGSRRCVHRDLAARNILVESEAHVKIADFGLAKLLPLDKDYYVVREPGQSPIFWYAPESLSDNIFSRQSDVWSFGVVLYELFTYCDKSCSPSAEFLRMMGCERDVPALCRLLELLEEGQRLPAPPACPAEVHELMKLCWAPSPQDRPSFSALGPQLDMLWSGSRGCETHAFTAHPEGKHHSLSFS
The note with it: at 0.1 µM.

For experiment [7], the target named is T2, Tyrosine-protein kinase JAK3 (Homo sapiens). The note with it: at 1 µM.
In experiment [8] the target is Vascular endothelial growth factor receptor 2 (Homo sapiens) (UniProt P35968). The note with it: at 0.1 µM.
Chain of Vascular endothelial growth factor receptor 2 (Homo sapiens) (P35968 whole entry): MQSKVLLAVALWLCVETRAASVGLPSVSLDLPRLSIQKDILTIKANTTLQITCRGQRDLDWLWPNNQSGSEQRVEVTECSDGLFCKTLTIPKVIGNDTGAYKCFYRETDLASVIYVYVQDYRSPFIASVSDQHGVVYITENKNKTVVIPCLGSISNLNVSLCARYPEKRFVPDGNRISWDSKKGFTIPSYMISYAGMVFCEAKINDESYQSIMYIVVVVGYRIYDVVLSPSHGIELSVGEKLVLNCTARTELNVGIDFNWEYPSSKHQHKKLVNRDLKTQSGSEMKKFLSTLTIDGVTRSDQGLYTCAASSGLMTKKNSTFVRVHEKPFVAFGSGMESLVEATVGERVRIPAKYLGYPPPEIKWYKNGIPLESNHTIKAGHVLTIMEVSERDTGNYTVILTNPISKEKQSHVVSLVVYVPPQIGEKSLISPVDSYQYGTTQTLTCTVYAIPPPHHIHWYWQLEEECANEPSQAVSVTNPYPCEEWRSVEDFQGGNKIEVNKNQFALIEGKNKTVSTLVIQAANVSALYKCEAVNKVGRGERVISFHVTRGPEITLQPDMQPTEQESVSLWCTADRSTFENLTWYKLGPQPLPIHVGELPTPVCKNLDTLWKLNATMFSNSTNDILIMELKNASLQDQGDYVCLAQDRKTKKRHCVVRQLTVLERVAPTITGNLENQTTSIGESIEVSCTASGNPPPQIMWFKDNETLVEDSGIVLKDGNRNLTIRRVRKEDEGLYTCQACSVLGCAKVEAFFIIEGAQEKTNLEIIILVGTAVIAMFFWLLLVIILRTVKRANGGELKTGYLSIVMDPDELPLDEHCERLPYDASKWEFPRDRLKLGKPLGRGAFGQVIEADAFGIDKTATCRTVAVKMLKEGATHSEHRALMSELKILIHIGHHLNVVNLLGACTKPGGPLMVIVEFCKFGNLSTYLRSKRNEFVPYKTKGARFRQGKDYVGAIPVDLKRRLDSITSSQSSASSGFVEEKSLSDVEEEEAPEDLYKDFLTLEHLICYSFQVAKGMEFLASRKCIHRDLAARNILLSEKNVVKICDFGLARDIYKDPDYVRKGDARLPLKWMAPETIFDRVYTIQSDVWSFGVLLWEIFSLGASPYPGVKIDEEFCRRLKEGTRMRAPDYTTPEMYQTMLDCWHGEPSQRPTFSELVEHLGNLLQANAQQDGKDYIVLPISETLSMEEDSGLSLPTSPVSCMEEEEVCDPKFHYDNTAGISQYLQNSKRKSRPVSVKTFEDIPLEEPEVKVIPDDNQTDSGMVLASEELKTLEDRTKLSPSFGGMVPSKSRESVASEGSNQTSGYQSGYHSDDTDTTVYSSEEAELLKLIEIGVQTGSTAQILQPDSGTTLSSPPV
For experiment [9] the target is unchanged. The note with it: at 1 µM.
The target in experiment [10] is Mast/stem cell growth factor receptor Kit (Homo sapiens) (UniProt P10721). As to conditions: at 0.1 µM.
Chain of Mast/stem cell growth factor receptor Kit (Homo sapiens) (P10721 whole entry): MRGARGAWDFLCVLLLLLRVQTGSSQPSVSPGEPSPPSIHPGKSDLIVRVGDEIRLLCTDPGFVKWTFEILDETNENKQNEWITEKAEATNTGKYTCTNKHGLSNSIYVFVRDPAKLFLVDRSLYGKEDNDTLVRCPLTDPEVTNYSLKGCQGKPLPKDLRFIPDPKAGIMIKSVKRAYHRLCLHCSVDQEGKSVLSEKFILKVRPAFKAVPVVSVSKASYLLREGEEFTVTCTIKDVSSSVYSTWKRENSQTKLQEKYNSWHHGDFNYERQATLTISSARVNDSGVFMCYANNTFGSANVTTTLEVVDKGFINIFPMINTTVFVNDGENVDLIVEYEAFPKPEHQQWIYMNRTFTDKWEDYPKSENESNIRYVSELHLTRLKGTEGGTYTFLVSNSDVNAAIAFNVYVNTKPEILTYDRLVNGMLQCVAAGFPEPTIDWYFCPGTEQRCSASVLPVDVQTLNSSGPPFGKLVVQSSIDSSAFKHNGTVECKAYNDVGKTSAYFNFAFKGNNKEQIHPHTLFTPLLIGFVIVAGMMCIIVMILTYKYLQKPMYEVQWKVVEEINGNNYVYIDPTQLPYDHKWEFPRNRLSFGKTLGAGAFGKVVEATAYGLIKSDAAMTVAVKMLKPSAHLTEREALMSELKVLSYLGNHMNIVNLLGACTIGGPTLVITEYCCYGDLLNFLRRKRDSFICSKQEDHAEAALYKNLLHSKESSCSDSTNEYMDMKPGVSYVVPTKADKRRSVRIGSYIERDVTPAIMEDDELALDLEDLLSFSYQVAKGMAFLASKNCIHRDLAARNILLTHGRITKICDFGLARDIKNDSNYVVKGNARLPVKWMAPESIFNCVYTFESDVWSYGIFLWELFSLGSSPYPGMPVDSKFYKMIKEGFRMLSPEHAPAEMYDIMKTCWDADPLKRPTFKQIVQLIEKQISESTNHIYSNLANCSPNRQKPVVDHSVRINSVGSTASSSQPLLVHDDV
Experiment [11] shares this target. The note with it: at 1 µM.
Experiment [12] has as its system Mast/stem cell growth factor receptor Kit (Homo sapiens), P10721 [D816V]. As to conditions: at 0.1 µM.
For experiment [13] the test system is unchanged. As to conditions: at 1 µM.
Experiment [14] has as its system Mast/stem cell growth factor receptor Kit (Homo sapiens), P10721 [T670I]. As to conditions: at 0.1 µM.
Experiment [15] has the same test system. The note with it: at 1 µM.
In experiment [16] the test system is Mast/stem cell growth factor receptor Kit (Homo sapiens), P10721 [V560G]. As to conditions: at 0.1 µM.
Chain of Mast/stem cell growth factor receptor Kit (Homo sapiens), P10721 [V560G] (P10721 whole entry V560G): as the sequence (P10721 whole entry) above, with V560G counted along it
Experiment [17] shares this test system. As to conditions: at 1 µM.
The target in experiment [18] is Tyrosine-protein kinase Lck (Homo sapiens) (UniProt P06239). The note with it: at 0.1 µM.
Chain of Tyrosine-protein kinase Lck (Homo sapiens) (P06239 2-509 limits assumed): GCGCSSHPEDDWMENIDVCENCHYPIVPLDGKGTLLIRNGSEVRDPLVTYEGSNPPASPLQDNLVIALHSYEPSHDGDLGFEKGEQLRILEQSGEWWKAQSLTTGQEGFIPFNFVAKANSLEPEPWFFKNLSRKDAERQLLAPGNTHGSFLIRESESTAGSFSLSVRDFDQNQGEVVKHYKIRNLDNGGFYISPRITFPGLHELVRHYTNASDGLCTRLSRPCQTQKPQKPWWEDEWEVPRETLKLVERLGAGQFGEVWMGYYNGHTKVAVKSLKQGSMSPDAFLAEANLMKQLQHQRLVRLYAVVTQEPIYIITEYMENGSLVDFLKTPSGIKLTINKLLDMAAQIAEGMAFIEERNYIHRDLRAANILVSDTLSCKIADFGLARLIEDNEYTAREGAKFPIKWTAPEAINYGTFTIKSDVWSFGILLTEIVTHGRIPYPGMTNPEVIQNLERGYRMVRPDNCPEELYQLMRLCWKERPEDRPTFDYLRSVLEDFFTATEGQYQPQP
Experiment [19] shares this target. As to conditions: at 1 µM.
The target in experiment [20] is Leukocyte tyrosine kinase receptor (Homo sapiens) (UniProt P29376). The note with it: at 0.1 µM.
Chain of Leukocyte tyrosine kinase receptor (Homo sapiens) (P29376 whole entry): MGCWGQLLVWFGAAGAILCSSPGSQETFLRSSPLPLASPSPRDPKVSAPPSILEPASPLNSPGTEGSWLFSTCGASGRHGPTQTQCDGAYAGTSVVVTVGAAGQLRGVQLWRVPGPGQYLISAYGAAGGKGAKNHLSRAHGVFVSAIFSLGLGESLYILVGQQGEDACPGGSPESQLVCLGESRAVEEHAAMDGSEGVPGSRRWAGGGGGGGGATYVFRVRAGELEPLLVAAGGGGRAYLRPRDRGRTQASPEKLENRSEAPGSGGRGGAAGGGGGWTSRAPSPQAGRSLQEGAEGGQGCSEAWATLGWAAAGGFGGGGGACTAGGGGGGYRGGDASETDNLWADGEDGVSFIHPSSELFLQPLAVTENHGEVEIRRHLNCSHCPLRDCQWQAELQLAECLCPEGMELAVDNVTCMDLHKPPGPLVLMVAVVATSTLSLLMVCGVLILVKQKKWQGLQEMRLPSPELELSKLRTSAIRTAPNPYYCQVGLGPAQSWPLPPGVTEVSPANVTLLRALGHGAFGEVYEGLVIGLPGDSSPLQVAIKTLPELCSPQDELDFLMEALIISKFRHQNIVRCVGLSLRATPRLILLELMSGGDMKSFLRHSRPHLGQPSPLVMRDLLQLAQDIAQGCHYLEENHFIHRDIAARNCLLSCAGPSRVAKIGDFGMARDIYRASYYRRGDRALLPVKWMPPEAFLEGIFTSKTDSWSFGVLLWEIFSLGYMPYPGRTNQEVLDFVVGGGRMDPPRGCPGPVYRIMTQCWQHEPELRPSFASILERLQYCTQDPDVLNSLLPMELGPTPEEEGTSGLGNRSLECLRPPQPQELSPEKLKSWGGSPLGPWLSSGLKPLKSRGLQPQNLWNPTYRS

Chain of Mast/stem cell growth factor receptor Kit (Homo sapiens), P10721 [T670I] (P10721 whole entry T670I): as the sequence (P10721 whole entry) above, with T670I counted along it
Chain of Mast/stem cell growth factor receptor Kit (Homo sapiens), P10721 [D816V] (P10721 whole entry D816V): as the sequence (P10721 whole entry) above, with D816V counted along it

As for `O=C(O[C@H]1CN[C@H](C#Cc2cc3ncnc(Nc4ccc(OCc5cccc(F)c5)c(Cl)c4)c3s2)C1)N1CCOCC1`, the inhibition – broadly, the drop in the measured response relative to a control, in per cent – in experiment [1] was 2.04%; in experiment [2], 5.13%; in experiment [3] it was 13.7%; in [4], 0.79%; in experiment [5] it was 1.3%; in experiment [6], -0.56%. In addition, the inhibition is -2.5% in [7]; 2.63% in [8]; 7.79% in experiment [9]; 5.01% in experiment [10]; 6.15% in [11]; 7.97% in experiment [12]. The inhibition in experiment [13] was 7.17%; in experiment [14], 4.04%; in experiment [15], 5.91%; in [16], -2.49%; in experiment [17], -1.75%; in experiment [18], 1.76%. For the same compound, the inhibition worked out at 1.88% in [19] and 4.09% in experiment [20].
On to `CCCNc1cccc(-n2ncc3c(N/N=C/c4ccncc4)ncnc32)c1`, for which the inhibition in experiment [1] is 10.8%; in [2] it was 6.59%; in experiment [3] it was 11.7%; in experiment [4], 0.82%; in experiment [5], 14.7%; in [6] it was -1.09%. Further, the inhibition was 8.21% in experiment [7]; 17.3% in experiment [8]; 64.9% in [9]; 2.4% in experiment [10]; 23.7% in experiment [11]; -0.57% in [12]. Also, the inhibition in experiment [13] was determined as 9.89%; in experiment [14], 1.36%; in [15], 5.45%; in [16], 7.17%; in experiment [17], 13.4%; in [18], 23.1%. Moreover, the inhibition came to 68.3% in experiment [19] and 1.2% in experiment [20].
As to `Cc1cc(O)cc(C)c1/C=C/c1cncc(C(N)=O)c1`, the inhibition is 2.12% in [1]; -0.72% in experiment [2]; 2.56% in [3]; 2.3% in experiment [4]; 2.93% in [5]; -0.77% in experiment [6]. Further, the inhibition in experiment [7] was found to be 1.29%; in experiment [8], 4.56%; in experiment [9], 6.58%; in experiment [10], 16.3%; in [11], 66.6%; in [12], 3.61%. The inhibition in experiment [13] came out at 2.03%; in experiment [14], 2.25%; in [15] it was 1.74%; in experiment [16] it was 2.69%; in experiment [17], 22.9%; in experiment [18], 8.78%. In addition, the inhibition in experiment [19] was determined as 44.1%; in [20] it was 2.14%.
As to `COc1cccc(-n2ncc3c(N/N=C/c4ccc(C(=O)NCCN(C)C)cc4)ncnc32)c1`, the inhibition in experiment [1] was determined as 8.64%; in [2], 4.89%; in experiment [3] it was 18.1%; in [4], 2.63%; in [5] it was 14.1%; in experiment [6] it was 0.22%. For the same compound, the inhibition was 15.4% in experiment [7]; 43.6% in experiment [8]; 68.7% in [9]; 15.5% in experiment [10]; 65.8% in experiment [11]; 7.1% in [12]. Besides, the inhibition in experiment [13] is 15%; in experiment [14] it was 6.62%; in experiment [15] it was 52.3%; in experiment [16], 2.06%; in experiment [17], 5.99%; in [18] it was 72.9%. For the same compound, the inhibition in experiment [19] is 94.4%; in experiment [20], 2.24%.
For the compound `Fc1cccc(COc2ccc(Nc3ncncc3C#Cc3ccccc3)cc2Cl)c1`, the inhibition is 1.93% in [1]; 2.37% in experiment [2]; 14.7% in experiment [3]; 1.34% in experiment [4]; 2.01% in [5]; -1.12% in experiment [6]. In addition, the inhibition in experiment [7] was 0.1%; in experiment [8], 5.83%; in experiment [9] it was 6.38%; in [10], 3.62%; in experiment [11], 7.97%; in experiment [12], 9.06%. In addition, the inhibition in experiment [13] is 7.92%; in experiment [14] it was 3.83%; in experiment [15], 6.38%; in experiment [16], -1.39%; in experiment [17], -0.04%; in experiment [18], 1.72%. For the same compound, the inhibition in experiment [19] is 2%; in experiment [20] it was 4.37%.
On to `CN(c1ccc(NC(=O)NCCN2CCOCC2)cc1)c1ccnc(Nc2ccc(CS(C)(=O)=O)cc2)n1`, for which the inhibition in experiment [1] was 9.06%; in experiment [2], 3.28%; in experiment [3] it was 15%; in experiment [4], 0.02%; in experiment [5], 9.94%; in experiment [6], -0.77%. Moreover, the inhibition in [7] stood at 7.15%; in experiment [8], 7.07%; in experiment [9], 34.8%; in experiment [10], 60.2%; in [11], 94.2%; in [12], 2.49%. In addition, the inhibition in experiment [13] worked out at 4.98%; in experiment [14] it was 21.6%; in experiment [15], 73.6%; in [16] it was 57.2%; in experiment [17], 84.5%; in [18], 1.63%. Moreover, the figures for the inhibition in experiment [19] and in experiment [20] were 11% and 2.84%, respectively.
